GDH-TPI counter: GDH-TPI coupled enzyme inhibition counter-screen | inhibition, % at 4.8 µM | hit rate 1.2% among 360,000 | GDH-TPI coupled enzyme counterscreen, NADH absorbance | AID 588335; in the data active means inhibition above about 30%;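 further: 0% = DMSO wells and 100% = wells lacking the enzyme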
Autofluor counter: compound fluorescence in toxin protease inhibitor counterscreen. compound autofluorescence counterscreen, microsphere flow cytometry; hits give high values. fluorescence intensity (test concentration not listed). hit rate 3.1% among 360,000. AID 624483; in the data active means fluorescence intensity above about 16000; inconclusive means no clear call, values can overlap the other calls
BoNT-A LC inh2: BoNT A light chain protease inhibition. multiplex microsphere protease substrate cleavage, flow cytometry. inhibition, % at 10 µM. hit rate 0.17% among 360,000. AID 588499; further: plate controls were buffer without enzyme for full effect and enzyme alone for no effect
Anthrax LF prot: blocks Bacillus anthracis lethal factor protease. P15917. hit rate 0.12% among 360,000. multiplex microsphere protease cleavage assay, LF. inhibition, % at 10 µM; further: plate controls were buffer without enzyme for full effect and enzyme alone for no effect
Mtb FBA inh: Mtb fructose-bisphosphate aldolase inhibition. inhibition, % at 1 µM. P9WQA3. hit rate 2.3% among 360,000. purified M. tuberculosis FBA, fluorescence read-out; in the data active means inhibition above about 27%;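 further: 0% = vehicle and 100% = reference inhibitor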
BoNT-F LC inh: blocks Botulinum neurotoxin F light chain protease | hit rate 0.22% among 360,000 | Multiplex microsphere protease cleavage assay, flow cytometry | inhibition, % at 10 µM; in the data active means inhibition above about 35%, passing the limit was not always enough; inconclusive means no clear call, values can overlap the other calls; further: plate controls were buffer without enzyme for full effect and enzyme alone for no effect
* marks the source's active call; other numbers are inactive results; ? = inconclusive; . = no result given; + = active, no number. Most compounds without a hit are left out; they make up all but 6.7% or so of the library. Unless noted, no stated cut-off is given here; in the data, active means inhibition above about 30%; inconclusive means no clear call, values can overlap the other calls; inactive means below that.

SMILES | GDH-TPI counter | Autofluor counter | BoNT-A LC inh2 | Anthrax LF prot | Mtb FBA inh | BoNT-F LC inh
COCC(=O)Nc1nc2n(n1)C(c1ccccc1Cl)CC(c1ccc(OC)cc1)N2 (stereo not drawn) | 2 | 20336* | 1 | 1 | 23 | 0
O=C(Nc1ccc2c(c1)OCCO2)N1CCN(Cc2ccccc2)CC1 | 32* | 4724 | 1 | 2 | 1 | 5
Cc1c(OC(C)C(=O)O)ccc2c3c(c(=O)oc12)CCCC3 (stereo not drawn) | 3 | 3393 | -4 | -8 | 173* | 20
O=C1NC(c2ccccc2)=C(c2nc3ccccc3s2)C(c2ccc(F)cc2)N1 (stereo not drawn) | 16 | ? | -1 | -3 | 3 | -2
COc1ccc(C)cc1NC(=O)CN1CCN(S(=O)(=O)c2ccc(Cl)cc2)CC1 | -6 | 2388 | 0 | -1 | -5 | 2
COc1ccc(-c2cc(-c3ccco3)[nH]c(=O)c2C#N)cc1 | 22 | 4132 | 0 | -5 | 123* | 1
CC(NC(=O)C(Cc1ccccc1)NC(=O)c1ccccc1)C(=O)O (stereo not drawn) | -5 | 22982* | ? | -1 | 0 | -1
CCn1c(SCC(=O)Nc2ccc(C)cc2)nnc1-c1cnccn1 | -6 | 5209 | -1 | -1 | 0 | 3
Cc1cc(NCCOCCO)n2c(nc3ccccc32)c1C#N | 11 | 4175 | -3 | -3 | + | ?
COCC(C)NC(=O)c1ccccc1[N+](=O)[O-] (stereo not drawn) | 3 | 2413 | 1 | 1 | 1 | 2
CCNc1nc(N2CCOCC2)nc(N(c2ccccc2)c2ccccc2)n1 | 3 | 10403 | 0 | -6 | -1 | -3
O=C(COC(=O)c1cc([N+](=O)[O-])ccc1NCCO)Nc1ccc2c(c1)OCO2 | 18 | 2708 | 3 | 1 | -6 | -7
CCOc1nc(-c2ccc(Cl)cc2Cl)ccc1C#N | -1 | ? | -2 | -32 | -4 | -15
CC(=O)c1ccc(Sc2ccccc2)cc1 | 10 | 22491* | 2 | 0 | -1 | 4
COC(=O)c1ccc(OC)c(CSc2nnc(COc3ccccc3)o2)c1 | -4 | 9104 | 0 | -28 | 1 | -3
CC(C)(C)n1nnnc1C(c1cc2ccccc2o1)N1CCC2(CC1)C(=O)NCN2c1ccccc1 (stereo not drawn) | . | 5692 | 0 | -1 | -3 | 1
O=c1c2c(nc(NCCO)n1CC1CCCCC1)-c1ccccc1CC21CCCC1 | 12 | . | . | . | 43* | .
COc1cc(OC)cc(-c2c(C#Cc3ccsc3)c3cc(-c4ccccc4OC)ccc3n2C)c1 | 39* | 3784 | 0 | -5 | 19 | -5
CCN(CC)CCN(C(=O)c1ccc2c(c1)OCCO2)c1nc2cc3c(cc2s1)OCO3 | 4 | 5551 | 0 | -3 | -1 | -4
COc1cccc(-c2nnc(SCC(=O)N(C(C)C)C(C)C)o2)c1 | 5 | 24162* | ? | -3 | 0 | -5
CC(=O)Oc1c(Cl)cc(Cl)cc1/C=C/c1ccc2ccccc2n1 | 9 | 7988 | 1 | -1 | -1 | 0
COc1ccc(NC(=O)c2cc(-c3ccc(OC)c(OC)c3)on2)cc1OC | 3 | 23014* | -1 | -8 | 6 | -4
O=C(NCCCNC(=O)c1ccccn1)c1ccccn1 | -1 | 4105 | 0 | -4 | 0 | 7
CC(C)n1c(C(O)c2ccc3c(c2)OCO3)nc2ccccc21 (stereo not drawn) | 10 | 10065 | 0 | -4 | -1 | -6
CCN(CC)C(=O)CSc1nc2c(sc(=S)n2-c2ccccc2)c(=O)n1Cc1ccco1 | 10 | 21125* | 2 | -3 | -1 | 6
SMILES | GDH-TPI counter | Autofluor counter | BoNT-A LC inh2 | Anthrax LF prot | Mtb FBA inh | BoNT-F LC inh
NCC12CC3CC(CC(O)(C3)C1)C2 | 5 | 12747 | 0 | -3 | -4 | 2
CCC(C(=O)N1CCN(C(=O)c2ccco2)CC1)c1ccccc1 (stereo not drawn) | -4 | 4537 | 0 | 0 | -4 | -6
CC(O)CNCCNCc1cccs1 (stereo not drawn) | -3 | 4103 | 0 | -2 | -5 | -3
O=C(COc1ccccc1-c1ccccc1)N/N=C/c1cccnc1 | -2 | 4389 | -1 | -3 | -5 | -4
NNC(=O)c1cn2ccccc2n1 | 17 | 19411* | ? | -5 | -1 | 1
CN(C(=O)c1ccccc1)C1c2c(ccc3ccccc23)OCC1CO (stereo not drawn) | -7 | 3863 | -4 | 1 | -3 | -23
COc1ccc(CC(=O)NC(C)c2nnc(SCC(=O)c3ccc(Br)cc3)n2C)cc1 (stereo not drawn) | 2 | 9763 | 1 | -5 | 2 | 4
CSc1nc(N)c2c3c(sc2n1)COC(C(C)C)C3 (stereo not drawn) | 4 | 3319 | -1 | 3 | 0 | -3
CCCC(=O)c1c(NC)cc(C)oc1=O | 4 | 21049* | ? | 0 | -2 | -6
COC(=O)CCC(=O)c1oc2ccc(Br)cc2c1N | 6 | 16549* | 0 | -3 | -1 | 1
O=C(CNC(=O)c1ccc(F)cc1)N/N=C/c1ccc(O)c([N+](=O)[O-])c1 | 37* | 2462 | 0 | -2 | -3 | 1
O=C(COC(=O)Cc1cccs1)Nc1ccccc1F | 6 | 9163 | 0 | 3 | 1 | -9
CC(=O)N1CC=C2C(C#N)=C(N)C(C#N)(C#N)[C@H](c3ccoc3)[C@H]2C1 | 12 | 23512* | 1 | 0 | 13 | -1
CCOc1ccccc1NCN1C(=O)c2ccccc2C1=O | 8 | 3774 | 0 | 2 | 4 | -5
CC12CCCC(=O)C1CCC(=Cc1ccco1)C2=O (stereo not drawn) | 32* | 4037 | 0 | -12 | -3 | -8
COc1cccc(NC(=O)CSc2nc3c(c(-c4ccco4)c2C#N)CCCC3)c1 | 4 | 23093* | ? | -6 | -1 | 1
NC(=O)c1ccc(NC(=O)COC(=O)c2ccccc2Nc2ccccc2)cc1 | 12 | 2128 | 0 | 0 | 1 | -4
Cc1cc(C(=O)OCCO)c(C#N)c(N)n1 | 12 | 2755 | 0 | 0 | 143* | -4
CCCCCC/C=N/Nc1nnc(Cc2ccc(OC)c(OC)c2)c(=O)[nH]1 | 10 | 3302 | -7 | -7 | -1 | -19
Cc1ccccc1Nc1nn2c(=O)c3ccccc3nc2s1 | 25 | 23125* | 0 | 0 | 2 | -2
Cc1c(NC(=O)c2ccccc2N)cccc1C(=O)O | -1 | 20340* | 0 | -4 | 14 | 2
COc1cc2c(cc1OC)C(CSc1ccccc1C(=O)O)=NC(C)(C)C2 | 2 | 4738 | 0 | -2 | -2 | 1

Screening results deposited in PubChem BioAssay by several laboratories.
